Data: the supplement of paper PMC10849652
About 8,800 targets were measured; listed, in parts, are those with a hit and a random draw of the rest. About 0.5% of all pairs of compound and target were hits.

Key:
Experiment in all cases: log2 fold change, soluble protein after heating vs DMSO (PISA); higher = thermal stabilisation; K562 lysate, 10 uM; active = over 0.2 and 3.5 SD of the protein, either way, in both replicates (recomputed)
[1] = compound: C#Cc1cccc(Nc2ncnc3cc(OCCOC)c(OCCOC)cc23)c1 [erlotinib]
Procedure, shortened: (§1)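 Log-two fold change in thermal stability relative to solvent controls is reported from duplicates. For each sample, crude K562 extract from dounce-homogenised pellets in PBS pH 7.4 with 1 mM MgCl2, at 1 mg/mL protein, was treated with 10 μM compound for 30 min. Aliquots heated for 3 min across 48°C-58°C were pooled, brought to 0.5% NP-40 at 4°C and cleared at 21,000xg for 90 min. The supernatant was quantified by TMTpro 16plex LC-MS/MS with channel sums equalised.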

[2] = compound: C/C(=N\NC(=O)C1=CC(=CC=C1)S(=O)(=O)N2CCOCC2)/C3=C(C=CC(=C3)Cl)O
Procedure, shortened: as §1

[3] = compound: C1=CC(=CC=C1C2=NC3=C(N2)C=C(C=C3)C(=O)N)OC4=CC=C(C=C4)Cl
Procedure, shortened: as §1

[4] = compound: C1=CC2=C(C=CC(=C2)/C=C\3/C(=O)NC(=NCC4=CC=CS4)S3)N=C1
Procedure, shortened: as §1

[5] = compound: C1=CC2=NC=CN=C2C=C1/C=C/3\C(=O)NC(=O)S3
Procedure, shortened: as §1

[6] = compound: C1=CC=C(C=C1)C2=NC(=C(N2)C3=CC=NC=C3)C4=CC(=C(C=C4)Cl)O
Procedure, shortened: as §1

[7] = compound: C1=CC=C2C(=C1)C3=NNC4=CC=CC(=C43)C2=O
Procedure, shortened: as §1

[8] = compound: C1CCN(C1)C(=O)NC2=CC=CC(=C2)NC3=NC=C(C(=N3)NCCC4=CN=CN4)Br
Procedure, shortened: as §1

[9] = compound: C1CN(CCC1(CC2=CC=C(C=C2)Cl)N)C3=NC=NC4=C3C=CN4
Procedure, shortened: as §1

[10] = compound: C1COCCN1CCN2C3=CC=CC=C3N=C2NC(=O)C4=CC(=CC=C4)[N+](=O)[O-] [IRAK-1-4 Inhibitor I]
Procedure, shortened: as §1

[11] = compound: C=CC(=O)N1CCC[C@@H](n2nc(-c3ccc(Oc4ccccc4)cc3)c3c(N)ncnc32)C1 [ibrutinib]
Procedure, shortened: as §1

[12] = compound: CC(=O)c1cnc2ccc(-c3cc(Cl)c(O)c(Cl)c3)nc2c1N[C@H]1CC[C@H](CN(C)C)CC1
Procedure, shortened: as §1

[13] = compound: CC(C)(C)Cn1c(N)nc2ccc(-c3[nH]c(C(C)(C)C)nc3-c3ccc(F)cc3)nc21 [ralimetinib]
Procedure, shortened: as §1

[14] = compound: CC(C)(O)CC(=O)NCCn1ccc2ncnc(Nc3ccc(Oc4cccc(C(F)(F)F)c4)c(Cl)c3)c21
Procedure, shortened: as §1

[15] = compound: CC(C)C1=C2N=C(C=C(N2N=C1)NCC3=CC=CC=C3)NCCCCCCN
Procedure, shortened: as §1

[16] = compound: CC1=C(C(CC(=O)N1)C2=CC=C(C=C2)C(F)(F)F)C(=O)NC3=C(C=C4C(=C3)C=NN4)F
Procedure, shortened: as §1

[17] = compound: CC1=C(C2=C(C=C1)C(=O)C3=CC=CC=C3N2CCCN)C
Procedure, shortened: as §1

[18] = compound: CC1=C(C=C(C=C1)NC(=O)C2=CC(=CC=C2)C(C)(C)C#N)NC3=CC4=C(C=C3)N=CN(C4=O)C
Procedure, shortened: as §1

[19] = compound: CC1=C(C=C(C=C1)NC(=O)C2=CC(=CC=C2)N(C)C)NC(=O)C3=CC=C(C=C3)O
Procedure, shortened: as §1

[20] = compound: CC1=CC=C(C=C1)SC2=C3C=C(SC3=CN=C2)C(=O)N
Procedure, shortened: as §1

Measured: log2 fold change

CSPP1 (UniProt Q1MSJ5)
inactive: [1] -0.028 | [2] -0.094 | [3] 0.079 | [4] 0.017 | [5] -0.088 | [6] 0.021 | [7] -0.137 | [8] -0.02 | [9] 0.007 | [10] -0.026 | [11] 0.052 | [12] 0 | [13] 0 | [14] 0.026 | [15] -0.023 | [16] 0 | [17] -0.015 | [18] -0.074 | [19] -0.006 | [20] 0.084

DERA (UniProt Q9Y315)
inactive: [1] -0.008 | [2] 0.008 | [3] 0.028 | [4] 0.014 | [5] 0.015 | [6] 0.001 | [7] 0.019 | [8] 0.013 | [9] 0.023 | [10] 0.002 | [11] -0.011 | [12] 0.008 | [13] 0.008 | [14] -0.032 | [15] 0.013 | [16] -0.01 | [17] -0.037 | [18] 0.033 | [19] -0.008 | [20] -0.017

CRABP2 (UniProt P29373)
Chain of UniProt P29373 (P29373 whole entry, looked up): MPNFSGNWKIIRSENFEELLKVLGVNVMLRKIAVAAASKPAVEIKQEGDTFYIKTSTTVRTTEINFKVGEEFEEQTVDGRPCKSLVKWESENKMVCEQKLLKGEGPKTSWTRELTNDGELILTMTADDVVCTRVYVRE
inactive: [1] 0.026 | [2] -0.112 | [3] -0.017 | [4] -0.063 | [5] 0.2 | [6] -0.042 | [7] -0.151 | [9] 0.309 | [10] -0.024 | [11] -0.039 | [12] 0.061 | [13] 0.097 | [14] -0.015 | [15] -0.002 | [16] 0.176 | [17] -0.088 | [18] -0.028 | [19] 0.082 | [20] -0.03
active: [8] 0.399

CTPS1 (UniProt P17812)
inactive: [1] -0.002 | [2] 0.011 | [3] -0.027 | [4] -0.009 | [5] 0.005 | [6] -0.013 | [7] -0.011 | [8] -0.007 | [9] -0.007 | [10] -0.001 | [11] -0.045 | [12] 0.01 | [13] -0.017 | [14] -0.015 | [15] -0.022 | [16] -0.012 | [17] 0.024 | [18] 0.004 | [19] 0.017 | [20] 0.02

CTPS2 (UniProt Q9NRF8)
Chain of UniProt Q9NRF8 (Q9NRF8 whole entry, looked up): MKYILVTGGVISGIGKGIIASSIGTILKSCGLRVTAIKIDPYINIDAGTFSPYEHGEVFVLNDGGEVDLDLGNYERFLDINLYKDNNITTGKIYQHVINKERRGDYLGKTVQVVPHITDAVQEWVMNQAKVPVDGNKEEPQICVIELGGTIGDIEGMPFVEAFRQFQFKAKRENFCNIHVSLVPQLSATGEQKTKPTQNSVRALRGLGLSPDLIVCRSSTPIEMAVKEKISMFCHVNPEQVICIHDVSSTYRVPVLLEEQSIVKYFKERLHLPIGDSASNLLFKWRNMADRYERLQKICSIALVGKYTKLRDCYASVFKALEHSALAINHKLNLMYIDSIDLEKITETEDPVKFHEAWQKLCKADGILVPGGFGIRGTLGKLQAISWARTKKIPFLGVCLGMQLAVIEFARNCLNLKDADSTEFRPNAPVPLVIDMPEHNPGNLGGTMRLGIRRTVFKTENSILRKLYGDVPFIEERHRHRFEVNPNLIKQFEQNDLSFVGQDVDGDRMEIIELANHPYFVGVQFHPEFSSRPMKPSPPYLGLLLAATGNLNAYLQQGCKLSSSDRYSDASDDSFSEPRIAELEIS
inactive: [1] -0.009 | [2] -0.008 | [3] -0.016 | [4] -0.01 | [5] 0.01 | [6] -0.008 | [7] 0 | [8] -0.021 | [9] -0.015 | [10] -0.006 | [11] 0.021 | [12] 0.006 | [13] 0.017 | [14] -0.026 | [15] -0.011 | [16] 0.008 | [17] -0.004 | [18] 0.009 | [19] 0.005 | [20] -0.009

DCP2 (UniProt Q8IU60)
inactive: [1] 0.005 | [2] 0.039 | [3] -0.029 | [4] -0.064 | [5] -0.037 | [6] -0.007 | [7] 0.001 | [8] 0.025 | [9] -0.014 | [10] -0.017 | [11] -0.005 | [12] -0.005 | [13] 0.067 | [14] 0.003 | [15] 0.006 | [16] 0.021 | [17] 0.034 | [18] -0.043 | [19] 0.081 | [20] -0.002

DOCK7 (UniProt Q96N67)
inactive: [1] 0.078 | [2] 0.009 | [3] -0.045 | [4] -0.041 | [5] -0.126 | [6] 0.014 | [7] -0.023 | [8] -0.003 | [9] 0.016 | [10] 0.024 | [11] -0.117 | [12] -0.009 | [13] 0.077 | [14] -0.054 | [15] 0.021 | [16] 0.03 | [17] -0.078 | [18] 0.009 | [19] 0.065 | [20] -0.028

DDX20 (UniProt Q9UHI6)
inactive: [1] 0.021 | [2] 0.048 | [3] -0.054 | [4] -0.029 | [5] -0.005 | [6] 0.007 | [7] 0.022 | [8] 0.032 | [9] 0.042 | [10] -0.015 | [11] -0.01 | [12] 0.017 | [13] 0.029 | [14] -0.029 | [15] -0.03 | [16] -0.011 | [17] 0.004 | [18] -0.006 | [19] 0.044 | [20] 0.01

DDA1 (UniProt Q9BW61)
inactive: [1] -0.004 | [2] -0.001 | [3] 0.036 | [4] -0.03 | [5] 0.008 | [6] -0.093 | [7] 0.016 | [8] -0.017 | [9] -0.01 | [10] 0.012 | [11] 0.108 | [12] -0.003 | [13] 0 | [14] 0.019 | [15] -0.072 | [16] 0.028 | [17] 0.022 | [18] 0.01 | [19] 0.018 | [20] -0.017

CXXC1 isoform 2 (UniProt Q9P0U4)
Chain of UniProt Q9P0U4 (Q9P0U4 whole entry, looked up): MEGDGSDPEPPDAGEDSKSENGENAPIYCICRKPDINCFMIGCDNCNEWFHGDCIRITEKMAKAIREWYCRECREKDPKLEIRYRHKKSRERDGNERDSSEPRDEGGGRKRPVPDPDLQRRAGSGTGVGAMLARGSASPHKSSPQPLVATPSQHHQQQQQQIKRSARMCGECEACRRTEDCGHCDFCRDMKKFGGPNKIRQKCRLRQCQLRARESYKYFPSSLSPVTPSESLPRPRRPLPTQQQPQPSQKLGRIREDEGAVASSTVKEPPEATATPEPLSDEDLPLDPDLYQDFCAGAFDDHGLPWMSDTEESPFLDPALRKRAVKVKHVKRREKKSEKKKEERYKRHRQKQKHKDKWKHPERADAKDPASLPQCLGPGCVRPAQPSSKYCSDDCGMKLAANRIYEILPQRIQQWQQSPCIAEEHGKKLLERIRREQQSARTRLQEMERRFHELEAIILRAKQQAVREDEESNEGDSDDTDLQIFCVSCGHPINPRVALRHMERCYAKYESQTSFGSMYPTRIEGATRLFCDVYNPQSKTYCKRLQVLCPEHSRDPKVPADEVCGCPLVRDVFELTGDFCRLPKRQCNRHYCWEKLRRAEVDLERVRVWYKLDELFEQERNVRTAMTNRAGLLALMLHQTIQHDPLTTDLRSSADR
inactive: [1] 0.02 | [2] -0.031 | [3] -0.051 | [4] 0.029 | [5] -0.085 | [6] -0.036 | [7] -0.088 | [8] 0.082 | [9] 0.04 | [10] 0.059 | [11] -0.034 | [12] -0.078 | [13] 0.013 | [14] -0.089 | [15] -0.005 | [16] -0.01 | [17] 0.082 | [18] 0.004 | [19] 0.061 | [20] -0.155

DMXL1 (UniProt Q9Y485)
inactive: [1] 0.006 | [2] 0.016 | [3] -0.015 | [4] -0.017 | [5] -0.024 | [6] -0.008 | [7] -0.026 | [8] -0.013 | [9] -0.001 | [10] 0.016 | [11] -0.02 | [12] -0.025 | [13] 0.021 | [14] -0.012 | [15] 0.016 | [16] -0.001 | [17] -0.024 | [18] 0 | [19] 0.064 | [20] -0.026

DICER1 (UniProt Q9UPY3)
Chain of UniProt Q9UPY3 (Q9UPY3 whole entry, looked up): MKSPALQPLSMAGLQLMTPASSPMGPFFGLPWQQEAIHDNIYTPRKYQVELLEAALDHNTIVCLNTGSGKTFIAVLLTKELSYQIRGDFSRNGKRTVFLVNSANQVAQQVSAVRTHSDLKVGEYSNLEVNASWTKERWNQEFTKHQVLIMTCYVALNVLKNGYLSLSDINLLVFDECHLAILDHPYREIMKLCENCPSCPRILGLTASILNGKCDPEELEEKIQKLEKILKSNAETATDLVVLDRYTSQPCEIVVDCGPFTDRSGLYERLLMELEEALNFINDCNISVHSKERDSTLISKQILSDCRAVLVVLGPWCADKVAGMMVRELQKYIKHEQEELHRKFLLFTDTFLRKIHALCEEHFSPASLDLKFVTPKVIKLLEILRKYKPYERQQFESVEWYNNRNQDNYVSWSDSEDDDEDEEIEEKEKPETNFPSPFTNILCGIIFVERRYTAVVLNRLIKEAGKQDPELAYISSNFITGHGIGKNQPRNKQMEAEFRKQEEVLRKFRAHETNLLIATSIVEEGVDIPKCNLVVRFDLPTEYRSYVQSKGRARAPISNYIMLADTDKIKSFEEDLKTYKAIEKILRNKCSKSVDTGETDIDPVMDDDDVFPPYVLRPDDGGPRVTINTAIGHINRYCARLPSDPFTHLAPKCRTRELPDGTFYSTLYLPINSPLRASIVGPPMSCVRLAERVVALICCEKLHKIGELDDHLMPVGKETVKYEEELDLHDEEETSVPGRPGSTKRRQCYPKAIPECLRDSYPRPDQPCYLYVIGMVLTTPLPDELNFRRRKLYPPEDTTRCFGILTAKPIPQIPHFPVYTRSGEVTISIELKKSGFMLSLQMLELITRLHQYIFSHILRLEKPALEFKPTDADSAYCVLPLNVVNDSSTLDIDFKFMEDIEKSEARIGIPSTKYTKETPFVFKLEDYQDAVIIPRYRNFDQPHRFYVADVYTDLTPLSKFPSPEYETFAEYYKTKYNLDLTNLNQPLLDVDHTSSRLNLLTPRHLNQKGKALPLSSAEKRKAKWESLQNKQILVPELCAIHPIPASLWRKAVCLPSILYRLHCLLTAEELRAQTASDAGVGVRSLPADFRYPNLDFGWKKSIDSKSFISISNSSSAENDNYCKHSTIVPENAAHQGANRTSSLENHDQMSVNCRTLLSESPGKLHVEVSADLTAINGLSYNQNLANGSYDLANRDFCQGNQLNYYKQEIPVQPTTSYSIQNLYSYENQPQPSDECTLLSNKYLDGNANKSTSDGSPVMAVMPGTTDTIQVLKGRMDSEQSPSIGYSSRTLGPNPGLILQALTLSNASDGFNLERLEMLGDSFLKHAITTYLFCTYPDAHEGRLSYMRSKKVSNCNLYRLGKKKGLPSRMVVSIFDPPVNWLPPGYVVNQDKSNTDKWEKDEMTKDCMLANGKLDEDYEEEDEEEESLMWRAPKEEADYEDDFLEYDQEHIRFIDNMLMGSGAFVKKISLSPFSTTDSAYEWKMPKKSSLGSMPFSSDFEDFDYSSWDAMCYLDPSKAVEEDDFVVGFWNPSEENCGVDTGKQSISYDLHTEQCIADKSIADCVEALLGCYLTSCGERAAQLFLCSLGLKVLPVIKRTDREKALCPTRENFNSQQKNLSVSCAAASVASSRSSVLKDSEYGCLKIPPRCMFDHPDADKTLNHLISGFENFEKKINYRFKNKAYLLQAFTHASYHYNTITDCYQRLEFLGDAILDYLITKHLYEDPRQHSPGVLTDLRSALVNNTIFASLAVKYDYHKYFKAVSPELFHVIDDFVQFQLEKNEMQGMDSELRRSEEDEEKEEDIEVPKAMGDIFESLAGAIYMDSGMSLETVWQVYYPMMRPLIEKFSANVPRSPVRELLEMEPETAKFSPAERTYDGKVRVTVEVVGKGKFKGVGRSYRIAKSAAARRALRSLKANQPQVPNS
inactive: [1] 0.013 | [2] -0.088 | [3] -0.056 | [4] -0.023 | [5] -0.027 | [6] 0.03 | [7] -0.025 | [8] -0.064 | [9] -0.042 | [10] -0.016 | [11] -0.011 | [12] 0.037 | [13] 0.019 | [14] -0.055 | [15] 0.012 | [16] 0.044 | [17] 0.003 | [18] 0.018 | [19] 0.013 | [20] 0

CTNNBL1 (UniProt Q8WYA6)
Chain of UniProt Q8WYA6 (Q8WYA6 whole entry, looked up): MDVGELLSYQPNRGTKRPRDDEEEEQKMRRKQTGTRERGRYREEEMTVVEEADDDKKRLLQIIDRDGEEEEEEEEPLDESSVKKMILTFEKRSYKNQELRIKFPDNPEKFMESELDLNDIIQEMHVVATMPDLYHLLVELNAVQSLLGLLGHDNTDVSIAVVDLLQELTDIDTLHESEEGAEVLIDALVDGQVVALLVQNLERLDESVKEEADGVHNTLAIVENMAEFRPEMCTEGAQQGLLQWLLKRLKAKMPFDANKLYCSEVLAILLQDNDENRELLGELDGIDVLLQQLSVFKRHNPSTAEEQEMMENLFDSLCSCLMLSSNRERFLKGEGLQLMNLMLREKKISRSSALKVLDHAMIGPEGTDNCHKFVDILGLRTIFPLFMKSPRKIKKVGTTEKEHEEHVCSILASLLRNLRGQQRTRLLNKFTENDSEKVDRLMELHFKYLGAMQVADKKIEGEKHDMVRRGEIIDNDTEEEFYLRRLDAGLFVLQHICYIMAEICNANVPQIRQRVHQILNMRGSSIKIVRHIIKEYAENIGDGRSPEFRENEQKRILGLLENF
inactive: [1] 0.023 | [2] 0.052 | [3] 0.023 | [4] 0.018 | [5] 0.015 | [6] 0.103 | [7] -0.033 | [8] -0.042 | [9] -0.033 | [10] 0.088 | [11] 0 | [12] 0.047 | [13] -0.095 | [14] -0.169 | [15] 0.017 | [16] -0.051 | [17] -0.04 | [18] 0.015 | [19] 0.056 | [20] 0.01

COPZ1 isoform 4 (UniProt P61923)
Chain of UniProt P61923 (P61923 whole entry, looked up): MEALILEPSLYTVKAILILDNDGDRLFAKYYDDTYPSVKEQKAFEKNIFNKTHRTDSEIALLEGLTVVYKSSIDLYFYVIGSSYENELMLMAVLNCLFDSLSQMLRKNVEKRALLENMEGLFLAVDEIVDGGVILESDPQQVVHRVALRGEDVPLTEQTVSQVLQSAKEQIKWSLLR
inactive: [1] -0.029 | [2] 0.065 | [3] -0.05 | [4] -0.036 | [5] -0.142 | [6] -0.006 | [7] 0 | [8] -0.08 | [9] -0.028 | [10] -0.015 | [11] 0.123 | [12] 0.007 | [13] 0 | [14] 0.013 | [15] 0.02 | [16] -0.054 | [17] 0.037 | [18] 0.03 | [19] -0.012 | [20] 0.117

CMTM3 (UniProt Q96MX0)
Chain of UniProt Q96MX0 (Q96MX0 whole entry, looked up): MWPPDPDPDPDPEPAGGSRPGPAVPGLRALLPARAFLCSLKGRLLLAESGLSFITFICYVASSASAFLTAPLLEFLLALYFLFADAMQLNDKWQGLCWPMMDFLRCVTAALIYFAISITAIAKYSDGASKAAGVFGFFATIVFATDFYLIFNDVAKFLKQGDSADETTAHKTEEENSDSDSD
inactive: [1] 0.002 | [2] -0.112 | [3] 0.053 | [4] -0.084 | [5] -0.009 | [6] -0.011 | [7] -0.019 | [8] -0.083 | [9] -0.089 | [10] -0.012 | [11] -0.036 | [12] 0.036 | [13] 0.093 | [14] 0.104 | [15] -0.022 | [16] 0.052 | [17] -0.06 | [18] 0.06 | [19] -0.039 | [20] -0.016

COG2 (UniProt Q14746)
Chain of UniProt Q14746 (Q14746 whole entry, looked up): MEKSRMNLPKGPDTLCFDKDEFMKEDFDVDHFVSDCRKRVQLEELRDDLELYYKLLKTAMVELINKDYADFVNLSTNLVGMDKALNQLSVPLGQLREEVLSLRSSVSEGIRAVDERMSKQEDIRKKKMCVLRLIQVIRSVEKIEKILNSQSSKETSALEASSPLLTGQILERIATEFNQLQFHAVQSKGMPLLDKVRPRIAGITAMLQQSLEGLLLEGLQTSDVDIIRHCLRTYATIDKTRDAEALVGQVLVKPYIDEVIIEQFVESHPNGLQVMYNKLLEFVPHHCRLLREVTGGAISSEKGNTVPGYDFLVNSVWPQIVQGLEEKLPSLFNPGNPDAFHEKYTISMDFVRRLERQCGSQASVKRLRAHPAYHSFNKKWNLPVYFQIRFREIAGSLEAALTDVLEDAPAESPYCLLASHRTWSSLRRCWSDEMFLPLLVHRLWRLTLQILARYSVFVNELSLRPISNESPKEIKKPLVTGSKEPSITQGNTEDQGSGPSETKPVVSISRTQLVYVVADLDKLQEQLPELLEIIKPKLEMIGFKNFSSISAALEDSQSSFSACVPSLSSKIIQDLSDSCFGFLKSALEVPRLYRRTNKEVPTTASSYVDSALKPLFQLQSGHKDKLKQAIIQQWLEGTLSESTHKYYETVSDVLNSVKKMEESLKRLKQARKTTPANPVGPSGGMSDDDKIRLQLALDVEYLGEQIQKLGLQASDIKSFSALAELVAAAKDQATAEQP
inactive: [1] 0.009 | [2] 0.036 | [3] -0.021 | [4] -0.022 | [5] -0.032 | [6] -0.017 | [7] -0.001 | [8] 0.011 | [9] 0.031 | [10] 0.03 | [11] -0.029 | [12] -0.023 | [13] 0.017 | [14] -0.017 | [15] 0 | [16] 0.023 | [17] -0.035 | [18] -0.019 | [19] 0.062 | [20] -0.009
